Results taken from PubChem BioAssay (NCATS).
Inconclusive results are not listed. Active and inactive are the calls of the source. Calls follow the shape of the dose curve; as a rule, active = well fitted inhibition curve with a large enough effect; inconclusive = small, poorly fitted or top-dose-only effect; inactive = flat fitted curve, though single readings scatter.

Target: Ubiquitin carboxyl-terminal hydrolase 1 (Homo sapiens) (UniProt O94782)
Experiment: Inhibitors of USP1/UAF1: Pilot qHTS (AID 504865); also: nearly all actives have a fitted effect of over 35% in size;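 as to activity change, negative = inhibition: rhodamine fluorescence freed from ubiquitin-rhodamine substrate followed over time; top concentration of the series differs between compounds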
Conditions: purified USP1/UAF1, Ub-rhodamine cleavage fluorescence; series mostly up to 114 µM; activity change, negative = inhibition: at the top concentration
Source text: Deubiquitinating enzymes (DUBs) are a class of enzymes that can cleave isopeptide bond formed between the C-terminal carboxylate of ubiquitin and a lysine side-chain amino group on the target protein. Among them, ubiquitin specific proteases (USPs) constitute the largest DUB family. Human USPs are emerging as promising targets for pharmacological intervention because of their connection to a number of human diseases, including prostate, colon and breast cancer (1, 2), pediatric acute lymphoblastic leukemia (3), and familial cylindromatosis (4). The advantage of inhibiting USPs lies in the potential specificity of therapeutic intervention that can lead to better efficacy and reduce nonspecific side effects.
In a collaboration between the University of Delaware and the NIH Chemical Genomics Center, a high-throughput screen assay was developed to screen for USP1/UAF1 inhibitors. This miniaturized assay has a fluorescent read-out and is used to screen the NIH Molecular Libraries Small Molecule Repository (MLSMR) in order to identify a small molecule that inhibits USP1.
NIH Chemical Genomics Center [NCGC]
NIH Molecular Libraries Probe Centers Network [MLPCN]
Assay Submitter (PI): Zhihao Zhuang, University of Delaware
1. Priolo, C., et al. (2006) The isopeptidase USP2a protects human prostate cancer from apoptosis. Cancer Res 66, 8625-8632
2. Popov, N., et al. (2007) The ubiquitin-specific protease USP28 is required for MYC stability. Nat Cell Biol 9, 765-774
3. De Pitta, C., et al. (2005) A leukemia-enriched cDNA microarray platform identifies new transcripts with relevance to the biology of pediatric acute lymphoblastic leukemia. Haematologica 90, 890-898
4. Kovalenko, A., et al. (2003) The tumour suppressor CYLD negatively regulates NF-kappaB signalling by deubiquitination. Nature 424, 801-805
3 microliters of reagents (buffer in columns 3 and 4 as negative control and 1nM USP1/UAF1 complex in columns 1, 2, and 5-48) are dispensed into Greiner black solid bottom 1536-well assay plates. Compounds are then transferred via Kalypsys pin tool equipped with 1536-pin array (10nl slotted pins, V&P Scientific, San Diego, CA). Following an incubation step of 15 min at room temperature, 1ul of Ub-Rho substrate (150nM final concentration) is added to initiate the reaction. The plates are immediately centrifuged at 1000 rpm for 15 seconds, and subsequently transferred to a ViewLux high-throughput CCD imager (PerkinElmer) wherein kinetic measurements of fluorescence are acquired using 480 nm excitation/540 nm emission filter set (6 reads every 60 seconds, see Table 1). All reagents are diluted in an assay buffer consisting of 50mM HEPES (pH 7.8), 0.5mM EDTA, 0.1 mg/ml BSA, 1mM TCEP, and 0.01% Tween-20.
% is scaled to controls: 0 for no effect and ±100 for the full control effect; potency is read from the fitted curve at half-maximal effect.

Ubiquitin carboxyl-terminal hydrolase 1 (Homo sapiens), sequence (O94782 whole entry, looked up): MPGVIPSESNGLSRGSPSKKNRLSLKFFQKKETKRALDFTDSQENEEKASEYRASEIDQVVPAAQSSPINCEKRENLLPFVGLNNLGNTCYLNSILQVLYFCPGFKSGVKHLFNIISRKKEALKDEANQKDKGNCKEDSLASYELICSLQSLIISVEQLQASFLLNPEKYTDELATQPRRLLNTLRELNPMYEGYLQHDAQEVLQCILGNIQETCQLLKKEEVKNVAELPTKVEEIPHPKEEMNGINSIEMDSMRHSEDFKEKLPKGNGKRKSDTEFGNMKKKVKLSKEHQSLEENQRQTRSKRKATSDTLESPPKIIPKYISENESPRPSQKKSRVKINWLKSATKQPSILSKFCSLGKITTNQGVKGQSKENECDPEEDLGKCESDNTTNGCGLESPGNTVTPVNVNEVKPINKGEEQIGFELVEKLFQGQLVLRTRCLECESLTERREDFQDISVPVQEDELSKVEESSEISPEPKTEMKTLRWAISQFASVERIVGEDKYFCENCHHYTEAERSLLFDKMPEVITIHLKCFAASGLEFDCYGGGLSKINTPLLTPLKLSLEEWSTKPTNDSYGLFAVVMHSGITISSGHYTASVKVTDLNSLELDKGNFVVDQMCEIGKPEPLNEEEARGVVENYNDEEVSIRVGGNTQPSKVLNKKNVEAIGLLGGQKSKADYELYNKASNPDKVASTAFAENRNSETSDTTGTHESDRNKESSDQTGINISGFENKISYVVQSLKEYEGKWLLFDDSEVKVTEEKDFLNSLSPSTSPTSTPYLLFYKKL

Row | SMILES | Potency | activity change, negative = inhibition
1 | CC(C)[N+](C)(CCC(C(N)=O)(c1ccccc1)c1ccccc1)C(C)C | inactive | 
2 | CC[C@H]1CN2CCc3cc(OC)c(OC)cc3[C@@H]2C[C@@H]1C[C@H]1NCCc2cc(OC)c(OC)cc21 |  | -1.56% (inactive)
3 | CCN(CC)CCOC(=O)C(C)(c1ccccc1)c1ccccc1 |  | -9.74% (inactive)
4 | O=c1n(Cl)c(=O)n(Cl)c(=O)n1Cl |  | -9.43% (inactive)
5 | CCN(Cc1ccc(Cl)nc1)/C(=C/[N+](=O)[O-])NC |  | -6.05% (inactive)
6 | CCN(CC)C(C)C(=O)c1ccccc1 (stereo not given) |  | -7.05% (inactive)
7 | CCC1(CC)C(=O)NC(=O)NC1=O |  | -2.14% (inactive)
8 | CNC(=O)Oc1cccc2ccccc12 |  | -7.79% (inactive)
9 | CN1CCc2cc(Cl)c(O)cc2[C@H]2c3ccccc3CC[C@@H]21 |  | -6.96% (inactive)
10 | C[C@H]1C(=O)O[C@@H]2CCN3CC=C(COC(=O)[C@](C)(O)[C@]1(C)O)[C@H]23 |  | 0.385% (inactive)
11 | C[C@]12CC[C@H]3[C@@H](CC=C4C[C@@H](O)CC[C@@]43C)[C@@H]1CC[C@@H]2O |  | 0.778% (inactive)
12 | CNC(=O)Oc1ccc2c(c1)[C@]1(C)CCN(C)[C@@H]1N2C | inactive | 
13 | COC(=O)C1=C(C)NC(C)=C(C(=O)OC)C1c1ccccc1[N+](=O)[O-] | inactive | 
14 | CCS(=O)(=O)C(C)(C)S(=O)(=O)CC |  | -8.01% (inactive)
15 | COC(=O)C1=CCCN(C)C1 | inactive | 
16 | CC(C)C(Br)C(=O)NC(N)=O (stereo not given) |  | 1.73% (inactive)
17 | CN1C(=O)CN=C(c2ccccc2)c2cc([N+](=O)[O-])ccc21 |  | -1.64% (inactive)
18 | C[N+](C)(C)CCOC(=O)C(O)(c1ccccc1)c1ccccc1 |  | -7.45% (inactive)
19 | C=CCOC(Cn1ccnc1)c1ccc(Cl)cc1Cl (stereo not given) |  | -6.91% (inactive)
20 | CCN1CCCC(OC(=O)C(c2ccccc2)c2ccccc2)C1 (stereo not given) |  | -12.1% (inactive)

Row | SMILES | Potency | activity change, negative = inhibition
21 | CCNc1nc(Cl)nc(NCC)n1 |  | 2.69% (inactive)
22 | Cc1c(Cl)c(=O)oc2cc(OP(=O)(OCCCl)OCCCl)ccc12 |  | -6.33% (inactive)
23 | C[C@H](N)[C@H](O)c1ccc(O)c(O)c1 |  | -7.32% [at 54.9 µM] (inactive)
24 | CN(C)CC/C=C1\c2ccccc2Sc2ccc(Cl)cc21 | inactive | 
25 | COP(=O)(OC)C(O)C(Cl)(Cl)Cl (stereo not given) |  | 7.96% (inactive)
26 | COP(=O)(OC)OC=C(Cl)Cl |  | -4.48% (inactive)
27 | OC(c1ccccc1)(c1ccccc1)C1CCNCC1 |  | 3.61% [at 54.9 µM] (inactive)
28 | O=C1NCN(c2ccccc2)C12CCN(CCCOc1ccc(F)cc1)CC2 |  | -8.58% (inactive)
29 | C[C@]12C=CC(=O)C=C1CC[C@@H]1[C@@H]2CC[C@@]2(C)[C@H]1CC[C@]2(C)O |  | -2.77% (inactive)
30 | COc1ccc(C(=O)N2CCCC2=O)cc1 | inactive | 
31 | CN1C(=O)[C@@H](NC(=O)c2cc3ccccc3[nH]2)N=C(c2ccccc2)c2ccccc21 |  | -4.12% (inactive)
32 | C[N+]1(CCC(C(N)=O)(c2ccccc2)c2ccccc2)CCCCC1 |  | 0.54% (inactive)
33 | OC(O)C(Cl)(Cl)Cl |  | -3.14% (inactive)
34 | CCCCCCCCCCCCCCCC[n+]1ccccc1 | 20 µM (active) | 
35 | C[C@]12Cc3nonc3C[C@@H]1CC[C@@H]1[C@@H]2CC[C@@]2(C)[C@H]1CC[C@]2(C)O |  | -7.19% (inactive)
36 | CCCCCCCCC(=O)NCc1ccc(O)c(OC)c1 |  | -17.4% (inactive)
37 | CN1C[C@H](C(=O)N[C@]2(C)O[C@@]3(O)[C@@H]4CCCN4C(=O)[C@H](Cc4ccccc4)N3C2=O)C[C@@H]2c3cccc4[nH]cc(c34)C[C@H]21 |  | -7.89% (inactive)
38 | CCCCCCCCCCCC[N+](C)(C)CCOc1ccccc1 | 79.4 µM (active) | 
39 | CCCC(C)C1(CC)C(=O)N=C(S)NC1=O (stereo not given) |  | -11.6% (inactive)
40 | c1ccc2nc(N3CCNCC3)ccc2c1 | inactive | 
